Screens: PubChem, several laboratories
Mtb FBA inh: inhibitors of M. tuberculosis fructose-bisphosphate aldolase; inhibition, % at 1 µM; purified M. tuberculosis FBA, fluorescence read-out; 2.3% of 360,000 active; AID 588726;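 note: 0% = vehicle and 100% = reference inhibitor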
GDH-TPI counter-1: inhibits GDH-TPI coupling enzymes, artifact for Mtb FBA screen | GDH-TPI coupled enzyme counterscreen, NADH absorbance | inhibition, % at 4.8 µM | 1.2% of 360,000 active | AID 588335; in the data active = inhibition above about 30%;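 note: 0% = DMSO wells and 100% = wells lacking the enzyme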
Rv3671c inh: inhibitors of M. tuberculosis serine protease Rv3671c | AID 2606 | inhibition, % at 5.96 µM | 0.048% of 320,000 active | P9WHR9; in the data active = inhibition above about 38%;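 note: extracellular domain of Rv3671c used as enzyme; 0% = enzyme with DMSO and 100% = no enzyme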
Mtb hypoxia inh: Mtb hypoxia fluorescent reporter inhibition; M. tuberculosis hypoxia-regulated fluorescent reporter, fluorescence; fluorescence inhibition, % (test concentration not listed); 0.1% of 300,000 active; AID 1159583; in the data active = fluorescence inhibition mostly above about 23%, no sharp cut-off; inactive = mostly below about 17%
FadD28 binding: blocks FadD28 binding to the bisubstrate probe; fluorescence polarization; inhibition, % at 12.5 µM; 0.22% of 360,000 active; AID 588549; in the data active = inhibition above about 8.5%, passing the limit was not always enough
UGM FP inh: inhibitors of M. tuberculosis UDP-galactopyranose mutase; P9WIQ1; purified UGM, fluorescence polarization probe displacement; inhibition, % at 10 µM; 0.06% of 320,000 active; in the data active = inhibition above about 10%, passing the limit was not always enough
Target sequence (P9WIQ1 whole entry, looked up): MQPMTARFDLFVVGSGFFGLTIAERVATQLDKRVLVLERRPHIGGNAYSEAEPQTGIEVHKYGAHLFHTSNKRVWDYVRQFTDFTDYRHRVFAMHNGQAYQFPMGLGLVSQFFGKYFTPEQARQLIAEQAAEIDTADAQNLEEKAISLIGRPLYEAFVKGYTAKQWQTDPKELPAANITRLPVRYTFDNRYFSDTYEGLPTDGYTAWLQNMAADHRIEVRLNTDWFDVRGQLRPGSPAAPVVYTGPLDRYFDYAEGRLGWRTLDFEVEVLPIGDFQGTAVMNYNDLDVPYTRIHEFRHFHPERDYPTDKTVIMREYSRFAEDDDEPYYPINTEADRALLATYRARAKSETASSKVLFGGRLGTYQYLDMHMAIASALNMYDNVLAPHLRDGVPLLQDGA
Mtb FBA confirm: confirmation of M. tuberculosis fructose-bisphosphate aldolase inhibitors | shares compounds with Mtb FBA inh | purified M. tuberculosis FBA, fluorescence read-out | inhibition, % at 1 µM | 78% of 5,600 active | AID 651616;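 note: 0% = vehicle wells and 100% = reference inhibitor wells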
GDH-TPI counter-2: GDH-TPI inhibition counter-screen for FBA inhibitors; shares compounds with Mtb FBA inh; 81% of 5,600 active; inhibition, % at 1 µM; GDH-TPI coupled enzyme counterscreen, fluorescence; in the data active = inhibition above about 10%
* = called active by the depositor. Shown are actives, neighbours in structure and some others; about 3.5% of the full set was active somewhere. Cut-off read from the data, not from the text of the source, unless noted: active = inhibition above about 27%; inactive = the rest.

Screening CC(=O)Nc1cccc(NC(=O)c2c(-c3ccccc3Cl)noc2C)c1 returned Mtb FBA inh -3, GDH-TPI counter-1 -2, Rv3671c inh 0, Mtb hypoxia inh 10, FadD28 binding -4 and UGM FP inh -2.
`CCC(=O)Nc1cc(-c2nn(C)c(=O)c3ccccc23)ccc1N1CCOCC1` gave Mtb FBA inh -3, GDH-TPI counter-1 4, Rv3671c inh 1, Mtb hypoxia inh 2, FadD28 binding -1 and UGM FP inh -3.
`COc1ccccc1NC(=O)C(=O)NN=C(C)CC(=O)Nc1ccccn1` gave Mtb hypoxia inh 4.
`CC(=O)C(C)Oc1ccc2c3c(c(=O)oc2c1)CCCC3` (centres undefined) gave Mtb FBA inh 40*, GDH-TPI counter-1 6, Rv3671c inh -8, Mtb hypoxia inh 7, FadD28 binding -1, UGM FP inh -1, Mtb FBA confirm active and GDH-TPI counter-2 146*.
COc1cc2cnc(-c3ccsc3)cc2cc1OC was read as Mtb FBA inh 5, GDH-TPI counter-1 6, Rv3671c inh 4, Mtb hypoxia inh 4, FadD28 binding -6 and UGM FP inh -2.
Screening COc1cccc(CNC(=O)c2ccccc2N)c1 returned Mtb FBA inh 63*, GDH-TPI counter-1 6, Rv3671c inh 4, FadD28 binding 2, UGM FP inh 1, Mtb FBA confirm 59* and GDH-TPI counter-2 54*.
Screening CNC(=O)c1ccc(-c2ccccc2)s1 returned Mtb FBA inh 28*, GDH-TPI counter-1 5, Rv3671c inh -1, FadD28 binding -3, UGM FP inh 3, Mtb FBA confirm 78* and GDH-TPI counter-2 53*.
`CCCc1cc(=O)oc2cc(C)cc(OCC(=O)N3CCC(C(=O)O)CC3)c12` gave Mtb FBA inh 97*, GDH-TPI counter-1 10, Rv3671c inh -4, FadD28 binding -1, UGM FP inh -2, Mtb FBA confirm 73* and GDH-TPI counter-2 65*.
`Cc1cc(OCC(=O)NCC(O)c2ccccc2)c2c3c(c(=O)oc2c1)CCCC3` (centres undefined) gave Mtb FBA inh 12, GDH-TPI counter-1 7, Rv3671c inh -2, Mtb hypoxia inh 6, FadD28 binding 0 and UGM FP inh -2.
N#CCc1ccc(Oc2ncc(C(F)(F)F)cc2Cl)cc1 was read as Mtb FBA inh 44*, GDH-TPI counter-1 0, Rv3671c inh -4, Mtb hypoxia inh 7, FadD28 binding 0, UGM FP inh 1, Mtb FBA confirm 123* and GDH-TPI counter-2 102*.
Cc1cn2c(nc(=O)c3cccnc32)s1 was read as Mtb FBA inh 36*, GDH-TPI counter-1 15, Rv3671c inh -8, Mtb hypoxia inh -3, FadD28 binding -1, UGM FP inh 5, Mtb FBA confirm 107* and GDH-TPI counter-2 87*.
Cn1cc(Cl)c(C(=O)NNC(=S)NCc2ccco2)n1 was read as Mtb FBA inh 0, GDH-TPI counter-1 -6, Rv3671c inh 2, Mtb hypoxia inh -8, FadD28 binding -3 and UGM FP inh 1.
O=C1OCCN1C(=O)[C@H]1[C@H](c2ccc(Cl)cc2)C(c2ccccc2)=NN1c1ccccc1 was read as Mtb FBA inh 22, GDH-TPI counter-1 -10 and FadD28 binding -6.
CCC(C)NC(=O)c1ccc2c(c1)N(Cc1ccccc1)C(=O)CS2 (centres undefined) was read as Mtb FBA inh 97*, GDH-TPI counter-1 4, Rv3671c inh 6, Mtb hypoxia inh -2, FadD28 binding -1, UGM FP inh 0, Mtb FBA confirm 68* and GDH-TPI counter-2 78*.
Screening COc1ccc(OC)c(C=NNC(=S)NCCc2ccccc2)c1 returned Mtb hypoxia inh 9.
Screening Cc1nn(CCc2nn[nH]n2)c2nc(C(F)(F)F)cc(C(F)(F)F)c12 returned Mtb FBA inh 39*, GDH-TPI counter-1 -10, Rv3671c inh 0, Mtb hypoxia inh 24, FadD28 binding -1, UGM FP inh 2 and GDH-TPI counter-2 active.
`CCNc1ccccc1C(=O)O` gave Mtb FBA inh 78*, GDH-TPI counter-1 3, Rv3671c inh -5, FadD28 binding 0, UGM FP inh 1, Mtb FBA confirm -5 and GDH-TPI counter-2 -7.
`COc1cccc(N2CC(O)=C(c3nc4ccccc4c(=O)[nH]3)C2=N)c1` gave Mtb FBA inh 77*, GDH-TPI counter-1 33*, Rv3671c inh -10, Mtb hypoxia inh -2, FadD28 binding -2, UGM FP inh 1, Mtb FBA confirm 51* and GDH-TPI counter-2 50*.
COc1cc(CNc2ncnc3c2[nH]c2ccc(C)cc23)cc(OC)c1 was read as Mtb FBA inh 35*, GDH-TPI counter-1 5, Rv3671c inh 16, Mtb hypoxia inh 14, FadD28 binding -2, UGM FP inh -3, Mtb FBA confirm -5 and GDH-TPI counter-2 0.
For CCOC(=O)C1C2COc3ccc(Br)cc3C2N2C(=O)N(c3ccc(F)cc3)C(=O)[C@@]12C (some centres undefined) the results were Mtb hypoxia inh 3.
CN1C(=O)CSc2ccc(NC(=O)NCc3ccc(F)cc3)cc21 was read as Mtb FBA inh 1, GDH-TPI counter-1 4, Rv3671c inh -10, Mtb hypoxia inh 0, FadD28 binding -1 and UGM FP inh -2.
For FC(F)(F)c1cc(-c2ccco2)nc2ncnn12 the results were Mtb FBA inh 27*, GDH-TPI counter-1 17, Rv3671c inh 0, Mtb hypoxia inh 8, FadD28 binding -1, UGM FP inh -3, Mtb FBA confirm 75* and GDH-TPI counter-2 57*.
For COc1cccc2cc(-c3n[nH]c(=S)n3C)oc12 the results were Mtb FBA inh 42*, GDH-TPI counter-1 1, Rv3671c inh 0, Mtb hypoxia inh -11, FadD28 binding -2, UGM FP inh 1, Mtb FBA confirm 1 and GDH-TPI counter-2 -4.
For COc1ccc2c(c1)CCc1cc(C(=O)N3CCN(c4ccc(N5CCOCC5)nn4)CC3)sc1-2 the results were Mtb FBA inh 41*, GDH-TPI counter-1 34*, Rv3671c inh 0, Mtb hypoxia inh 8, FadD28 binding -2, UGM FP inh 1, Mtb FBA confirm active and GDH-TPI counter-2 195*.
`Oc1ccc(Cl)cc1C=Nc1ccccc1Br` gave Mtb FBA inh -1, GDH-TPI counter-1 -6, Rv3671c inh 1, Mtb hypoxia inh 12, FadD28 binding -4 and UGM FP inh -2.
